From PubChem BioAssay AID1345082 (National Center for Advancing Translational Sciences (NCATS), 2018)
About 4,000 (4.3%) of roughly 94,000 compounds were called active. A call without a number means that no potency is given here. Roughly 29% stayed inconclusive and do not appear here. Calls follow the shape of the dose curve; as a rule, active = well fitted inhibition curve with a large enough effect; inconclusive = small, poorly fitted or top-dose-only effect; inactive = no such curve, though single readings can be large or run the other way. Only a selection was taken, and actives are over-represented in it overall.

Test: Cytotoxic Profiling in NIH 3T3 Cell Line of Diverse Libraries Using Quantitative High-Throughput Screening; also: nearly all actives have a fitted effect of over 55% in size
Conditions: NIH 3T3 viability, CellTiter-Glo ATP luminescence, 48-72 h; series mostly up to 96.7 µM
Text: Cell-based phenotypic screening is a commonly used approach to discover biological pathways, novel drug targets, chemical probes and high-quality hit-to-lead molecules. Many hits identified from high-throughput screening campaign are ruled out through a series of follow-up potency, selectivity/specificity, and cytotoxicity assays. Prioritization of molecules with little or no cytotoxicity for a more in-depth downstream evaluation influence the future direction of projects, so cytotoxicity profiling of the screening libraries at early stage is essential for increasing the likelihood of candidate success. In this study, we analyzed results from a cell-based cytotoxicity screening campaign, comprising nearly 10,000 compounds in NCATS annotated libraries, and over 100,000 compounds in a diversity library, evaluated in four normal cell lines (HEK 293, NIH 3T3, CRL-7250 and HaCat) and a cancer cell line (KB 3-1, a HeLa subline) with overall screening outcomes, hit rates, pan-activity and selectivity. For the annotated library, we also examined the primary targets and mechanistic pathways regularly associated with cell death. To our knowledge, this is the first study to use high-throughput screening to profile large libraries for cytotoxicity assessment in both normal and cancer cell lines. In summary, the results generated here constitutes a valuable resource for the scientific community and provides insight on identifying cytotoxic compounds with particular mechanisms of action, and prioritizing compounds with suitable cytotoxicity profile for further evaluation.
NIH 3T3 cells were seeded into white 1536-well plates using a Multidrop Combi peristaltic dispenser (ThermoFisher, Waltham, MA) at a density of 400 cells/well in 5 uL of medium respectively. A pintool (Kalypsys) was used to transfer 23 nL of compound solution to the 1536-well assay plates. After 48 or 72 hr incubation at 37 degree Celsius, 5% CO2 and 95% humidity, 2.5 uL of CellTiter-Glo (Promega) was dispensed into each well using a dispenser (Aspect Automation, St. Paul, MN) with solenoid valves (Lee Valves, Westbrook CT). Plates were left at room temperature for 10 min before imaging the ATP-coupled luminescence using a ViewLux microplate imager (PerkinElmer, Waltham, MA).
Potency is read from the fitted curve at half-maximal effect.

Row | SMILES | Potency
1 | CCOc1cc(C(=O)N2CCCN(c3cc(-c4ccccc4)[nH]n3)CC2)cc(OCC)c1OCC | inactive
2 | CNC(=O)[C@H]1C[C@H](Oc2ccccc2)CN1C(=O)c1cc(-c2ccccc2)n[nH]1 | inactive
3 | COC1CN(C2CCN(C(=O)C3CCC3)CC2)C12CCOCC2 (configuration not stated) | inactive
4 | CC(=O)N1CC2(CCN(Cc3ncc[nH]3)CC2)CC1C(=O)O (configuration not stated) | inactive
5 | Cn1nc(C2CCN(C(=O)c3cccc(Cl)c3)CC2)[nH]c1=O | inactive
6 | Cc1cccc(C(=O)N2CCC(Oc3ccc(-c4noc(C(C)C)n4)cc3)C2)c1 (configuration not stated) | inactive
7 | CC(C)C[C@@H]1N[C@H](C(=O)NC(C)C)Cc2c[nH]c3cccc1c23 | 100 µM (active)
8 | COc1cccc(F)c1C(=O)N1C[C@H](N)C[C@H]1C(=O)NC(C)C | inactive
9 | O=C(NCc1nc(-c2cccc(F)c2)c(-c2ccccn2)[nH]1)[C@@H]1CCCN1 | inactive
10 | Cc1ccc(CN2CCC(C3CCN(S(C)(=O)=O)CC3)C2)nc1 (configuration not stated) | inactive
11 | CS(=O)(=O)c1cnc(NCCN2CCOCC2)nc1C1CCCNC1 (configuration not stated) | inactive
12 | COCC(=O)NC[C@@H]1C=C(C)[C@H](CC(=O)Nc2ccccn2)C[C@H]1C(C)C | inactive
13 | CCc1ccccc1S(=O)(=O)N1CCN(C2(CC)CCN(C(=O)C(C)C)C2)CC1 (configuration not stated) | inactive
14 | COc1ccccc1Oc1ncccc1CNC(=O)c1ccc2n[nH]nc2c1 | inactive
15 | COc1ccccc1CN1C(=O)COC[C@@H]1[C@H](O)c1ccc(NC(=O)c2ccc(C#N)cc2)cc1 | 44.7 µM (active)
16 | COc1ncccc1Nc1ncc(-c2ccccc2)c2c1OCC2 | inactive
17 | COc1ccc(-c2noc(-c3nnn4c3COC(c3ccc(F)cc3)C4)n2)cc1 (configuration not stated) | inactive
18 | CC1(c2ccccc2)N(Cc2ccccc2F)C(=O)OC12CCN(Cc1c[nH]c3ccccc13)CC2 (configuration not stated) | 17.8 µM (active)
19 | O=C(Cc1cccc(F)c1)Nc1cnc(-c2cccnc2)nc1 | inactive
20 | CN(C)c1cccc(-c2ncc3c(n2)OCCN(Cc2ccc(F)cc2F)C3=O)c1 | inactive
21 | COc1ccc(S(=O)(=O)N2C[C@@H](Oc3ccccc3)C[C@@H]2C(=O)N2CCOCC2)cc1 | inactive

Row | SMILES | Potency
22 | Cc1noc(C)c1S(=O)(=O)NCC1Cn2cccc2C(=O)N1C (configuration not stated) | inactive
23 | Cc1cc(C)cc(-c2ccc(CN3CCCC(NC(=O)c4ccccc4)C3)cc2)c1 (configuration not stated) | 22.4 µM (active)
24 | COc1ccc(-c2cc(N3CCN(C(=O)c4ccncc4)CC3)n[nH]2)cc1 | inactive
25 | Cc1ccc(OCCC2CCN(C(=O)c3cnccc3C)C2)cc1 (configuration not stated) | inactive
26 | Cc1ccc2[nH]c(=O)c(CCC(=O)NCc3ccncc3)cc2c1 | inactive
27 | CC(C)(C)CC(=O)Nc1ccc2c(N3CCOCC3)ncnc2c1 | inactive
28 | COc1ccc(CNC(=O)CC[C@@H]2CNC(=O)[C@@H]3C[C@H](NC(=O)Nc4ccsc4)CN23)cc1 | inactive
29 | Cn1c(=O)[nH]cc(CC(=O)N2CCCC(c3cccc(C(=O)O)c3)C2)c1=O (configuration not stated) | inactive
30 | CCCn1ncc(C(=O)NCC2(O)CCCNC2)c1C (configuration not stated) | inactive
31 | COc1ccc(CC(=O)N2CCC[C@@H]2C(=O)N2CCC(N3CCOC3=O)CC2)cc1 | inactive
32 | OC1(CN2CCC(CCn3cccn3)CC2)CNCCOC1 (configuration not stated) | inactive
33 | O=[S+]([O-])(c1cccc(C(F)(F)F)c1)N1CCC2(CCN(CCc3ccccc3)c3ccccc3O2)CC1 | inactive
34 | Cc1oc(-c2cccc(Oc3ccccc3)c2)nc1CN1CCOC(CCN)C1 (configuration not stated) | 25.1 µM (active)
35 | COC(=O)[C@@H]1Cc2ncn(Cc3ccc(OC)cc3)c2CN1S(C)(=O)=O | inactive
36 | O=C(NCc1ccc(F)cc1)C1CCN(c2nccc(Nc3ccccc3F)n2)CC1 | 44.7 µM (active)
37 | CN1CCC(NC[C@H]2O[C@@H]3C[C@@H](CC(=O)NCc4cnn(C)c4)O[C@@H]3[C@@H]2O)CC1 | inactive
38 | COc1ccc(CNC(=O)CC[C@@H]2CNC(=O)[C@@H]3C[C@H](NC(=O)NC(C)C)CN23)cc1 | inactive
39 | O=C(NCc1ccc2c(c1)OCO2)C1CCCN(Cc2cccc(-c3cccs3)c2)C1 (configuration not stated) | 31.6 µM (active)
40 | O=C1NCc2ccccc2CC12CCN(Cc1ccc(O)cc1)CC2 | inactive
41 | O=C(C1CCOC1)N1CCC(N(Cc2ccccc2)C2CCOCC2)CC1 (configuration not stated) | inactive
42 | NCC(=O)N1Cc2ccccc2CC2(CCCCN2CC2CCOCC2)C1 (configuration not stated) | inactive

Row | SMILES | Potency
43 | COc1ccc(CNC(=O)CC[C@H]2CNC(=O)[C@@H]3[C@@H](CCN3C3CCOCC3)N2C)cc1 | inactive
44 | COC1CCOC2(CCN(C(=O)NCc3ccc(C)cc3)CC2)C1 (configuration not stated) | inactive
45 | COCC(=O)Nc1nc2c(s1)C[C@@H]1[C@](C)(CO)[C@H](O)CC[C@@]1(C)[C@@H]2CC(=O)NCCN1CCOCC1 | inactive
46 | COCCNC(=O)N1CCc2nn(Cc3ccccc3)c(=O)n2CC1 | inactive
47 | Cc1noc([C@H]2CCN(Cc3ccccc3F)C[C@H]2NC(=O)C2CC2)n1 | inactive
48 | CC1(C(=O)NCC2CCCO2)CCCc2cnc(Nc3ccccc3)nc21 (configuration not stated) | inactive
49 | O=C(NCc1ccc(F)cc1F)c1nnn2c1COC(c1ccc(Br)cc1)C2 (configuration not stated) | inactive
50 | Cc1ccc(OCc2nc(C3CCN(C(=O)c4noc(C)c4CN4CCCCC4)CC3)no2)cc1 | 31.6 µM (active)
51 | COCc1nncn1C1CCN(C(=O)c2ccccc2F)CC1 | inactive
52 | CN(CC#N)C(=O)[C@H]1CN(Cc2ccccc2)C[C@H]1C(=O)O | inactive
53 | COCC(=O)NC1CCC12CCN(C(=O)Nc1ccccc1)CC2 (configuration not stated) | inactive
54 | NCc1ccc(-c2cncnc2)cc1 | inactive
55 | Fc1cccc(-c2ncc[nH]2)c1 | inactive
56 | Cc1ccc(-c2cccc(CN3CCCC(NC(=O)c4ccc(Cl)cc4)C3)c2)cc1Cl (configuration not stated) | inactive
57 | COCCNC(=O)C1CCCN(Cc2cccc(-c3cccs3)c2)C1 (configuration not stated) | inactive
58 | O=Cc1ccccc1-c1ccc(O)cc1 | 79.4 µM (active)
59 | O=C(C1CCCC1)N1Cc2ccccc2CC2(CCCCN2CC2CCNCC2)C1 (configuration not stated) | 17.8 µM (active)
60 | CNC(=O)[C@@H]1[C@H]2CN(C3CCCCCC3)CCN2C[C@H]1c1ccccc1 | inactive
61 | COc1ccc(-c2ncc3c(n2)OCCN(Cc2ccccc2)C3=O)cn1 | 35.5 µM (active)
62 | O=[S+]([O-])(c1cccs1)N1CCN(c2nccc(Nc3ccccc3F)n2)CC1 | 25.1 µM (active)
